C diff HTS: inhibitors of Clostridium difficile growth. growth activity, negative = inhibition, % at 16 µg/mL (by protocol). AID 1259249. 86,000 compounds, 0.25% hits. Clostridium difficile clinical isolate growth, OD600, 24 h; stronger effect = lower value;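 active = mean growth activity at or below -80% and every replicate also at or below -80%; inconclusive = mean at or below -80% but some replicate above -80%; inactive = mean growth activity above -80%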
Pf Dd2 inh: inhibitors of Plasmodium falciparum Dd2 growth; P. falciparum Dd2 growth, SYBR Green, 72 h; stronger effect = lower value; activity change, % at 10 µM; 94,000 compounds, 2.3% hits; AID 1159554; in the data active = activity change below about -80%; inconclusive = no clear call, values can overlap the other calls
T cruzi growth-1: inhibitors of T. cruzi proliferation; 77,000 compounds, 5.9% hits; inhibition, % at 8.34 µM; T. cruzi beta-gal in NIH3T3, GalScreen luminescence, 90 h;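 active = mean inhibition above about 93%, with at least 55% of replicates each passing it, limit read from the data, passing the limit was not always enough; inconclusive = only one of those two conditions holds; inactive = neither condition holds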
T cruzi growth-2: inhibitors of T. cruzi proliferation; shares compounds with T cruzi growth-1; T. cruzi beta-gal in NIH3T3, GalScreen luminescence, 90 h; inhibition, % at 8.35 µM; 5,600 compounds, 72% hits;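 active = mean replicate inhibition above about 95% and at least 55% of replicates individually reaching it, limit read from the data; inconclusive = only one of the two criteria is met; inactive = neither criterion is met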
T cruzi growth-3: inhibitors of T. cruzi proliferation | 5,600 compounds, 21% hits | inhibition, % at 2.09 µM | T. cruzi beta-gal in NIH3T3, GalScreen luminescence, 90 h | shares compounds with T cruzi growth-1 | AID 651740;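 active = mean inhibition above about 95%, with at least 55% of replicates also reaching it, limit read from the data; inconclusive = meets just one of the two conditions; inactive = meets neither condition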
3T3 cytotox: cytotoxicity in mouse NIH/3T3 fibroblasts; shares compounds with T cruzi growth-1; NIH/3T3 viability, CellTiter-Glo ATP luminescence, 90 h; cytotoxicity (signal decrease), % at 8.35 µM; 5,600 compounds, 14% hits; AID 651742;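 active = mean signal decrease across replicates above about 35% based on untreated-well scatter, with enough replicates individually passing, limit read from the data; inconclusive = no rule stated though some were filed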
NIH3T3 tox 2: kills mouse NIH/3T3 fibroblasts | shares compounds with T cruzi growth-1 | NIH/3T3 viability, CellTiter-Glo ATP luminescence, 90 h | inhibition, % at 24.9 µM | 5,600 compounds, 56% hits;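 active = mean loss of cell viability signal at or above a set limit, and enough replicates individually reaching it; inconclusive = meets only the mean limit or only the replicate share; inactive = meets neither condition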
Numbers stand for hits; 0 = inactive; ? = inconclusive; - = not tested or not shown; ! = not active in a repeat. This is a sample that favours compounds with a hit; in the whole collection about 6.7% have one here.

SMILES	C diff HTS	Pf Dd2 inh	T cruzi growth-1	T cruzi growth-2	T cruzi growth-3	3T3 cytotox	NIH3T3 tox 2
CO[C@H](CN(C)S(=O)(=O)c1cccc(Cl)c1)[C@@H](C)CN([C@@H](C)CO)S(=O)(=O)c1cccc(Cl)c1	-	0	109	0	0	42	39
O=C(NCC1CC1)[C@H]1[C@H](CO)[C@H]2Cn3c(ccc(-c4ccccc4F)c3=O)[C@@H]1N2Cc1cccnc1	0	-	0	-	-	-	-
COc1ccc(CN(C)C[C@H]2Oc3c(NS(C)(=O)=O)cccc3C(=O)N([C@@H](C)CO)C[C@H]2C)cc1	0	0	0	-	-	-	-
C[C@@H]1CN([C@H](C)CO)C(=O)c2cccc(NC(=O)CCCCCC(=O)Nc3ccccc3N)c2O[C@H]1CN(C)S(=O)(=O)c1ccc(Cl)cc1	0	0	0	-	-	-	-
C[C@@H]1CCCCO[C@@H](CN(C)C(=O)Nc2ccc(C(F)(F)F)cc2)[C@H](C)CN([C@@H](C)CO)C(=O)c2cc(NC(=O)NC3CCCCC3)ccc2O1	0	0	?	101	0	0	0
C[C@@H]1CN([C@@H](C)CO)C(=O)c2cc(NC(=O)CCC(F)(F)F)ccc2O[C@@H](C)CCCCO[C@H]1CN(C)S(=O)(=O)c1ccc(F)cc1	0	-	0	-	-	-	-
CC(C)NC(=O)Nc1ccc2c(c1)C(=O)N([C@@H](C)CO)C[C@H](C)[C@@H](CN(C)Cc1ccc(Cl)c(Cl)c1)OCCCC[C@@H](C)O2	0	0	-	-	-	-	-
COCC(=O)Nc1ccc2c(c1)OC[C@@H](C)N(C(=O)c1ccccn1)C[C@@H](C)[C@H](OC)CN(C)C2=O	0	0	0	-	-	-	-
COc1cccc(C#Cc2cnc3c(c2)C(=O)N([C@H](C)CO)C[C@H](C)[C@@H](CN(C)C(=O)C2CCCCC2)O3)c1	0	-87	101	110	0	0	103
C[C@H]1CN([C@@H](C)CO)C(=O)c2cc(C#CC3CCCCC3)cnc2O[C@@H]1CN(C)S(=O)(=O)c1ccccc1	0	0	?	111.2	0	0	86.8
Cc1ccc(S(=O)(=O)Nc2ccc3c(c2)C(=O)N([C@@H](C)CO)C[C@H](C)[C@@H](CN(C)Cc2ccc(Cl)c(Cl)c2)O3)cc1	0	0	0	-	-	-	-
C[C@@H]1CN([C@@H](C)CO)S(=O)(=O)c2ccc(C3=CCCC3)cc2O[C@@H]1CN(C)C(=O)Nc1ccc2c(c1)OCO2	0	0	0	-	-	-	-
C[C@H]1CN([C@@H](C)CO)C(=O)c2cc(NC(=O)CCCCCC(=O)Nc3ccccc3N)ccc2O[C@@H]1CN(C)Cc1ccc2c(c1)OCO2	0	0	-	-	-	-	-
CO[C@@H](CN(C)S(=O)(=O)c1cccc(Cl)c1)[C@@H](C)CN([C@H](C)CO)S(=O)(=O)c1ccc(Cl)cc1	-	0	0	-	-	-	-
COc1ccc(S(=O)(=O)N(C)C[C@H]2OCc3cnnn3CCCC(=O)N([C@@H](C)CO)C[C@H]2C)cc1	0	0	?	0	0	0	0
C[C@H]1CN([C@@H](C)CO)S(=O)(=O)c2ccc(C#Cc3cccc(F)c3)cc2O[C@H]1CN(C)C	0	0	0	-	-	-	-
C[C@H](CO)N1C[C@H](C)[C@H](CN(C)C(=O)Nc2ccnc(N3CCOCC3)c2)OCc2ccccc2-c2ccccc2C1=O	0	0	110	?	0	0	0
C[C@@H]1CCCCO[C@H](CN(C)S(=O)(=O)c2ccc(F)cc2)[C@H](C)CN([C@H](C)CO)C(=O)c2cc(NC(=O)Nc3ccc(F)cc3)ccc2O1	0	0	101	96	110	0	40
C[C@H]1CN([C@@H](C)CO)S(=O)(=O)c2ccc(C#Cc3ccccc3)cc2O[C@H]1CN(C)C(=O)Nc1ccc2c(c1)OCO2	0	0	132	99	0	0	0
C[C@@H]1CN([C@H](C)CO)C(=O)c2cccc(NC(=O)C3CCOCC3)c2O[C@H]1CN(C)Cc1ccc(Oc2ccccc2)cc1	0	0	?	102	0	0	0
O=C(N[C@H]1CC[C@H](CCn2cc(C3(O)CCCC3)nn2)O[C@@H]1CO)C1CC1	0	0	-	-	-	-	-
COc1cccc(C#Cc2ccc3c(c2)O[C@H](CN(C)S(=O)(=O)c2ccccc2F)[C@H](C)CN([C@H](C)CO)S3(=O)=O)c1	0	0	130.2	107.2	106.7	0	37.7!
O=C(NC[C@H]1N[C@H](CO)[C@@H]1c1ccc(-c2cncnc2)cc1)C1CCCC1	0	0	-	-	-	-	-
COc1ccc(S(=O)(=O)N(C)C[C@@H]2OCCCC[C@@H](C)Oc3ccc(NC(=O)Nc4c(C)noc4C)cc3C(=O)N([C@H](C)CO)C[C@H]2C)cc1	0	0	0	-	-	-	-
COc1cccc(-c2ccc3c(c2)O[C@H](CN(C)Cc2cccnc2)[C@H](C)CN([C@H](C)CO)S3(=O)=O)c1	0	0	112	97	0	54	64
SMILES	C diff HTS	Pf Dd2 inh	T cruzi growth-1	T cruzi growth-2	T cruzi growth-3	3T3 cytotox	NIH3T3 tox 2
C[C@@H]1CN([C@H](C)CO)S(=O)(=O)c2ccc(C#CC3CC3)cc2O[C@@H]1CN(C)C(=O)c1cccc(F)c1	0	0	-	-	-	-	-
C[C@H]1CN([C@@H](C)CO)C(=O)c2cccc(NC(=O)Nc3ccccc3)c2O[C@@H]1CN(C)Cc1ccc(C(F)(F)F)cc1	0	0	0	-	-	-	-
CCCC#Cc1ccc2c(c1)O[C@H](CN(C)Cc1cccnc1)[C@H](C)CN([C@H](C)CO)S2(=O)=O	0	0	115	106	0	53	31
O=C(c1ccc(F)cc1)N1CCCCN2[C@H](CO)[C@H](c3ccc(C#CC4(O)CCCC4)cc3)[C@@H]2C1	0	0	107.3	103.3	0	0	0
CO[C@@H]1CN(C)C(=O)c2ccc(NC(=O)C3CCCC3)cc2OC[C@@H](C)N(CCC(F)(F)F)C[C@H]1C	0	0	0	-	-	-	-
CC(C)NC(=O)N(C)C[C@@H]1Oc2cc(-c3ccncc3)ccc2S(=O)(=O)N([C@@H](C)CO)C[C@@H]1C	0	0	102.7	0	0	0	0
CCc1cnc(N2[C@H](C#N)[C@@H](c3ccc(C#CCC4CCCC4)cc3)[C@@H]2CO)s1	-	0	?	96	106	0	104
C[C@@H]1CN([C@@H](C)CO)C(=O)c2cc(C#Cc3cccnc3)cnc2O[C@H]1CN(C)Cc1ccc(F)cc1	0	0	-	-	-	-	-
C[C@H](CO)N1C[C@H](C)[C@@H](CN(C)S(=O)(=O)c2ccc(Cl)cc2)OCc2cnnn2CCCC1=O	0	0	0	-	-	-	-
Cc1cccc(-c2ccc([C@H]3[C@@H](CO)N4CCCCN(C(=O)c5ccncc5)C[C@@H]34)cc2)c1	0	0	0	-	-	-	-
COc1ccc2c3c([nH]c2c1)[C@@H](CO)N(Cc1nccs1)CC31CN(C(=O)C2CCC2)C1	0	0	-	-	-	-	-
CCC(=O)N1[C@H](CO)[C@@H]2c3ccccc3N(C(=O)c3ccc4c(c3)OCO4)C[C@@H]21	0	0	0	-	-	-	-
CN(C)C(=O)c1ccc(-c2ccc([C@@H]3[C@@H](CO)N4CCCCN(S(C)(=O)=O)C[C@@H]34)cc2)cc1	0	0	0	-	-	-	-

Screening data: PubChem BioAssay, Broad Institute
